These results are taken from publication PMC7862700, “An all-to-all approach to the identification of sequence-specific readers for epigenetic DNA modifications on cytosine”.

What all share (assay): DAPPL (digital affinity profiling via proximity ligation, sequencing); 10 mM Tris-HCl pH 7.5, 50 mM NaCl, 1 mM DTT, 4% glycerol, room temperature, 30 min; GST-TFs on glutathione beads, 16-mer random dsDNA library, 0.1% formaldehyde crosslink after washing; high values mean tight binding
Conditions in all cases: protein: recombinant; tags: N-terminal GST; dsDNA, one strand shown

The target of experiment [1] is T1, ELK4 (Homo sapiens, UniProt P28324-2 1-405).
T1 sequence: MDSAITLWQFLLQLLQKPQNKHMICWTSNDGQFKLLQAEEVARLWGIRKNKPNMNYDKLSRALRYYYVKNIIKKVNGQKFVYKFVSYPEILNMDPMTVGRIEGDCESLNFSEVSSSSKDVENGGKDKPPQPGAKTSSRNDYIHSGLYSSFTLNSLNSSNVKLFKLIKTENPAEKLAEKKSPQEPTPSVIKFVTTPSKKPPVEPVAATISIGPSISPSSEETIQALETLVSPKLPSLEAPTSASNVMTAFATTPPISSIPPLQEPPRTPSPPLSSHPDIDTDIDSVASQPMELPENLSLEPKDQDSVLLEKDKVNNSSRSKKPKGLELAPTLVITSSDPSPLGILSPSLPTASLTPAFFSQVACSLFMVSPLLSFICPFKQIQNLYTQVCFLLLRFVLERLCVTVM
The gist of the method:
(§1)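 Binding signal is defined as a hexamer's read frequency for one factor over its frequency for the tag-only sample. To obtain reads, GST-fused human transcription factors were expressed in yeast, captured on glutathione beads, barcoded with DNA and pooled with that sample. Pools met 200 nmole of a 16-mer random double-stranded DNA library in Tris/NaCl/DTT/glycerol buffer for 30 min at room temperature before washing, 0.1% formaldehyde crosslinking, proximity ligation (BsaI/T4 ligase, 1 h, 37 °C), PCR and Illumina NextSeq500 sequencing.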

Experiment [2] addresses T2, ELF3 (Homo sapiens, UniProt P78545 1-371).
T2 sequence: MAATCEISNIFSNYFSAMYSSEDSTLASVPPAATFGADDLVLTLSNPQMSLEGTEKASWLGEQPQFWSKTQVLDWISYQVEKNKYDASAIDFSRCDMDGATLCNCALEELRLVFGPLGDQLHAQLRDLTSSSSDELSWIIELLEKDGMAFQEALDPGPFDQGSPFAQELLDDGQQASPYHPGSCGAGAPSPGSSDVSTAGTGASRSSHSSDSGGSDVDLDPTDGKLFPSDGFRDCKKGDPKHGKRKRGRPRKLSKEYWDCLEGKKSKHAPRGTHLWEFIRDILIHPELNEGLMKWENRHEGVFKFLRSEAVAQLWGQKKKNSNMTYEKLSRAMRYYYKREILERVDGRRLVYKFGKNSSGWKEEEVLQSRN
The gist of the method:
as §1

Experiment [3] deals with T3, SPDEF (Homo sapiens, UniProt O95238 1-335).
T3 sequence: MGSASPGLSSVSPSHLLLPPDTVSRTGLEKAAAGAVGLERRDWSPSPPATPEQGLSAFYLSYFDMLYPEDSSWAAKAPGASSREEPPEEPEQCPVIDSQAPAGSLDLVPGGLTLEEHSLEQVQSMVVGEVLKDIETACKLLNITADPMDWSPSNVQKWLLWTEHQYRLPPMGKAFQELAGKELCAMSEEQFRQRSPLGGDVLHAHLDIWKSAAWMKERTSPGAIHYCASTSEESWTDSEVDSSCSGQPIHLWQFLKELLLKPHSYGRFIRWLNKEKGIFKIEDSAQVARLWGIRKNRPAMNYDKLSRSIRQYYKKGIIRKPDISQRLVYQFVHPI
The essentials:
as §1

In experiment [4] the target is T4, ETV7 (Homo sapiens, UniProt Q9Y603 1-341).
T4 sequence: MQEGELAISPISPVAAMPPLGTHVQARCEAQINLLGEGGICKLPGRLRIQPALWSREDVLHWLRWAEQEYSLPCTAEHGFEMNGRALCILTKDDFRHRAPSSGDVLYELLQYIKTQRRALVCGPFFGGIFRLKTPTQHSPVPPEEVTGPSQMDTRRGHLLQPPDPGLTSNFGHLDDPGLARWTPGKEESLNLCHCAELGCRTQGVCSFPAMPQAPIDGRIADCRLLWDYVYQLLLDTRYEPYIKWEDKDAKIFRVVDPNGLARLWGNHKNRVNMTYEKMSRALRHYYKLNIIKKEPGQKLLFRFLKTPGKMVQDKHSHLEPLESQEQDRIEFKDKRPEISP
The essentials: as §1

The target of experiment [5] is T5, ETV2 (Homo sapiens, UniProt O00321 1-342).
T5 sequence: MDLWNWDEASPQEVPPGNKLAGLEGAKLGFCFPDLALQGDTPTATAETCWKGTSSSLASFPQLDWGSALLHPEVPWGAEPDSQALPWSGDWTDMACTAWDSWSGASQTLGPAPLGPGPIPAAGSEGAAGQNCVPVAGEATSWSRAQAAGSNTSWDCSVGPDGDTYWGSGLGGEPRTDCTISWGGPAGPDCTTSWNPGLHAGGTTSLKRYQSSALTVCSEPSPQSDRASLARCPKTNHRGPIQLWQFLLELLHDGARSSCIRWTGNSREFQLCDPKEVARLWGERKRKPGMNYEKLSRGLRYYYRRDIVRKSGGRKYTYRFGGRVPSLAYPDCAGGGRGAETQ
The gist of the method: as §1

In experiment [6] the target is CRX (Homo sapiens, UniProt O43186 1-299). The essentials:
as §1

CRX, sequence (O43186 whole entry): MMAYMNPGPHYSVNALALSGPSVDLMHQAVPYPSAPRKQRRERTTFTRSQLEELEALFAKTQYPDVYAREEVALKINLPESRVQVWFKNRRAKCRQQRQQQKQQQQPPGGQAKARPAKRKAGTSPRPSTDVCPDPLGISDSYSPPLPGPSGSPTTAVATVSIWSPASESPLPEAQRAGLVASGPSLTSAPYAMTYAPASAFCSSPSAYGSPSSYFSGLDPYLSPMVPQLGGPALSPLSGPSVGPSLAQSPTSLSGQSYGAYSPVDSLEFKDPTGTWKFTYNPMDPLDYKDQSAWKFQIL

For the sequence CCGCTG, the binding signal in experiment [1] is 1.2 fold enrichment (6-mer frequency, TF over GST control); in experiment [2], 1.01 fold enrichment (6-mer frequency, TF over GST control); in experiment [3] it was 1.01 fold enrichment (6-mer frequency, TF over GST control); in experiment [4] it was 1.16 fold enrichment (6-mer frequency, TF over GST control).
In the case of CATACG, the binding signal in experiment [1] is 1.07 fold enrichment (6-mer frequency, TF over GST control); in experiment [2], 1.07 fold enrichment (6-mer frequency, TF over GST control); in experiment [3] it was 1.1 fold enrichment (6-mer frequency, TF over GST control).
As to ACATGG, the binding signal is 1.22 fold enrichment (6-mer frequency, TF over GST control) in experiment [1]; 1.17 fold enrichment (6-mer frequency, TF over GST control) in experiment [2]; 1.08 fold enrichment (6-mer frequency, TF over GST control) in experiment [4].
ACCACA: the binding signal in experiment [1] is 1.13 fold enrichment (6-mer frequency, TF over GST control); in experiment [2], 1.02 fold enrichment (6-mer frequency, TF over GST control).
Take GCCCCA: the binding signal in experiment [1] is 1.06 fold enrichment (6-mer frequency, TF over GST control); in experiment [3], 1.03 fold enrichment (6-mer frequency, TF over GST control).
For the sequence ATGGTG, the binding signal in experiment [1] is 1.17 fold enrichment (6-mer frequency, TF over GST control); in experiment [2] it was 1.07 fold enrichment (6-mer frequency, TF over GST control); in experiment [3] it was 1.14 fold enrichment (6-mer frequency, TF over GST control).
As for ACGTTG, the binding signal in experiment [1] was 1.12 fold enrichment (6-mer frequency, TF over GST control); in experiment [3], 1.17 fold enrichment (6-mer frequency, TF over GST control); in experiment [4] it was 1.1 fold enrichment (6-mer frequency, TF over GST control).
GTCTTG: the binding signal was 1.02 fold enrichment (6-mer frequency, TF over GST control) in experiment [1]; 1.05 fold enrichment (6-mer frequency, TF over GST control) in experiment [3]; 1.19 fold enrichment (6-mer frequency, TF over GST control) in experiment [4].
For the sequence CCGATG, the binding signal in experiment [1] was 1.07 fold enrichment (6-mer frequency, TF over GST control); in experiment [2], 1.11 fold enrichment (6-mer frequency, TF over GST control); in experiment [4], 1.1 fold enrichment (6-mer frequency, TF over GST control).
As to TGGACC, the binding signal is 1.03 fold enrichment (6-mer frequency, TF over GST control) in experiment [1]; 1.19 fold enrichment (6-mer frequency, TF over GST control) in experiment [2]; 1.05 fold enrichment (6-mer frequency, TF over GST control) in experiment [3]; 1.03 fold enrichment (6-mer frequency, TF over GST control) in experiment [4].
With CCACCT, the binding signal in experiment [1] is 1.21 fold enrichment (6-mer frequency, TF over GST control); in experiment [2] it was 1.3 fold enrichment (6-mer frequency, TF over GST control); in experiment [3], 1.19 fold enrichment (6-mer frequency, TF over GST control).
Consider GCCCAC, for which the binding signal in experiment [1] is 1 fold enrichment (6-mer frequency, TF over GST control); in experiment [2], 1.03 fold enrichment (6-mer frequency, TF over GST control); in experiment [3], 1.06 fold enrichment (6-mer frequency, TF over GST control).
As to AAGGGT, the binding signal in experiment [1] was 1.15 fold enrichment (6-mer frequency, TF over GST control); in experiment [4] it was 1.1 fold enrichment (6-mer frequency, TF over GST control).
In the case of TGGTGC, the binding signal in experiment [1] was 1.14 fold enrichment (6-mer frequency, TF over GST control); in experiment [3] it was 1.19 fold enrichment (6-mer frequency, TF over GST control); in experiment [4] it was 1.07 fold enrichment (6-mer frequency, TF over GST control).
On to CATCCA, for which, in experiment [1], the binding signal is 1.07 fold enrichment (6-mer frequency, TF over GST control).
Consider TTGCCG, for which the binding signal in experiment [1] was 1 fold enrichment (6-mer frequency, TF over GST control); in experiment [2], 1.09 fold enrichment (6-mer frequency, TF over GST control); in experiment [3], 1.13 fold enrichment (6-mer frequency, TF over GST control); in experiment [4] it was 1.22 fold enrichment (6-mer frequency, TF over GST control).
In the case of AAGGCA, the binding signal in experiment [1] is 1.03 fold enrichment (6-mer frequency, TF over GST control); in experiment [4] it was 1.05 fold enrichment (6-mer frequency, TF over GST control).
Turning to GGGTTC, the binding signal in experiment [1] was 1 fold enrichment (6-mer frequency, TF over GST control); in experiment [2] it was 1.02 fold enrichment (6-mer frequency, TF over GST control); in experiment [3] it was 1.14 fold enrichment (6-mer frequency, TF over GST control).
Consider GTCTAC, for which the binding signal in experiment [1] is 1 fold enrichment (6-mer frequency, TF over GST control); in experiment [3], 1.11 fold enrichment (6-mer frequency, TF over GST control).
CGGCCT: the binding signal in experiment [1] is 1.13 fold enrichment (6-mer frequency, TF over GST control); in experiment [2], 1.03 fold enrichment (6-mer frequency, TF over GST control); in experiment [3], 1.12 fold enrichment (6-mer frequency, TF over GST control); in experiment [4], 1.23 fold enrichment (6-mer frequency, TF over GST control).
On to GGTTTT, for which the binding signal in experiment [1] was 1.03 fold enrichment (6-mer frequency, TF over GST control); in experiment [5], 1.2 fold enrichment (6-mer frequency, TF over GST control); in experiment [2] it was 1.14 fold enrichment (6-mer frequency, TF over GST control); in experiment [6], 1.19 fold enrichment (6-mer frequency, TF over GST control); in experiment [3], 1.07 fold enrichment (6-mer frequency, TF over GST control); in experiment [4], 1.1 fold enrichment (6-mer frequency, TF over GST control).
Take TCAACA: the binding signal was 1.03 fold enrichment (6-mer frequency, TF over GST control) in experiment [1]; 1.12 fold enrichment (6-mer frequency, TF over GST control) in experiment [2]; 1.07 fold enrichment (6-mer frequency, TF over GST control) in experiment [3].
Regarding TTGGTC, the binding signal is 1.15 fold enrichment (6-mer frequency, TF over GST control) in experiment [1]; 1.06 fold enrichment (6-mer frequency, TF over GST control) in experiment [3]; 1.18 fold enrichment (6-mer frequency, TF over GST control) in experiment [4].
Regarding TGCTGC, the binding signal is 1.22 fold enrichment (6-mer frequency, TF over GST control) in experiment [1]; 1.11 fold enrichment (6-mer frequency, TF over GST control) in experiment [2]; 1.05 fold enrichment (6-mer frequency, TF over GST control) in experiment [3]; 1.1 fold enrichment (6-mer frequency, TF over GST control) in experiment [4].
As for ACCACC, the binding signal is 1.16 fold enrichment (6-mer frequency, TF over GST control) in experiment [1]; 1.21 fold enrichment (6-mer frequency, TF over GST control) in experiment [2]; 1.17 fold enrichment (6-mer frequency, TF over GST control) in experiment [3].
Turning to GCGCGC, the binding signal is 1.1 fold enrichment (6-mer frequency, TF over GST control) in experiment [1]; 1.05 fold enrichment (6-mer frequency, TF over GST control) in experiment [2]; 1.05 fold enrichment (6-mer frequency, TF over GST control) in experiment [4].
Regarding CCACAC, the binding signal in experiment [1] was 1.04 fold enrichment (6-mer frequency, TF over GST control); in experiment [3], 1.13 fold enrichment (6-mer frequency, TF over GST control).
In the case of AGCAAC, the binding signal in experiment [1] is 1.12 fold enrichment (6-mer frequency, TF over GST control); in experiment [3] it was 1.08 fold enrichment (6-mer frequency, TF over GST control); in experiment [4], 1.1 fold enrichment (6-mer frequency, TF over GST control).
With GTCCCA, the binding signal was 1.13 fold enrichment (6-mer frequency, TF over GST control) in experiment [1]; 1.08 fold enrichment (6-mer frequency, TF over GST control) in experiment [2]; 1.13 fold enrichment (6-mer frequency, TF over GST control) in experiment [4].
With GCTGCC, the binding signal in experiment [1] is 1.2 fold enrichment (6-mer frequency, TF over GST control); in experiment [3], 1.09 fold enrichment (6-mer frequency, TF over GST control); in experiment [4], 1.04 fold enrichment (6-mer frequency, TF over GST control).
Turning to TGCCAA, the binding signal in experiment [1] was 1.06 fold enrichment (6-mer frequency, TF over GST control); in experiment [2], 1.17 fold enrichment (6-mer frequency, TF over GST control); in experiment [3], 1.08 fold enrichment (6-mer frequency, TF over GST control); in experiment [4], 1.01 fold enrichment (6-mer frequency, TF over GST control).
Take ATGCCG: the binding signal was 1.15 fold enrichment (6-mer frequency, TF over GST control) in experiment [1] and 1.13 fold enrichment (6-mer frequency, TF over GST control) in experiment [3].
Regarding AAAGCG, the binding signal in experiment [1] was 1.25 fold enrichment (6-mer frequency, TF over GST control); in experiment [5], 1.06 fold enrichment (6-mer frequency, TF over GST control); in experiment [2], 1.14 fold enrichment (6-mer frequency, TF over GST control); in experiment [6], 1.14 fold enrichment (6-mer frequency, TF over GST control); in experiment [3], 1.03 fold enrichment (6-mer frequency, TF over GST control); in experiment [4], 1.11 fold enrichment (6-mer frequency, TF over GST control).
